Holding throughout (experiment): DAPPL (digital affinity profiling via proximity ligation, sequencing); 10 mM Tris-HCl pH 7.5, 50 mM NaCl, 1 mM DTT, 4% glycerol, room temperature, 30 min; GST-TFs on glutathione beads, 16-mer random dsDNA library, 0.1% formaldehyde crosslink after washing; high values mean tight binding
What all share (conditions): protein: recombinant; tags: N-terminal GST; dsDNA, one strand shown

One assay has as its target T1, ERF (Homo sapiens, UniProt P50548 1-548).
T1 sequence: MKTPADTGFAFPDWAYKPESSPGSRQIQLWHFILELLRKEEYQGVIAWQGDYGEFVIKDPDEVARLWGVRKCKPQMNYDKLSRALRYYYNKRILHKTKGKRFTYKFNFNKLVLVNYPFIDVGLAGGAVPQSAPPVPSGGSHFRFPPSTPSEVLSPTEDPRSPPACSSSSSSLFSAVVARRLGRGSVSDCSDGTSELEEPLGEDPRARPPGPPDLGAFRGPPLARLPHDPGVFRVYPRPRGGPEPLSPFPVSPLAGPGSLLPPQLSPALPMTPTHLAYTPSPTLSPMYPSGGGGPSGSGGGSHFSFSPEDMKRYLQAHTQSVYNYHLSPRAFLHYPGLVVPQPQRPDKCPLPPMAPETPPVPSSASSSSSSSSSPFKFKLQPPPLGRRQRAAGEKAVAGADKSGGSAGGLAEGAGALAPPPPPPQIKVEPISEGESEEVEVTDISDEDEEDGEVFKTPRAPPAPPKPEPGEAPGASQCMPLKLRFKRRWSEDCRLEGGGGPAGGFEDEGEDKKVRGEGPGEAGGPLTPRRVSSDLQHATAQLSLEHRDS
Put shortly: (§1)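 Binding signal is defined as a hexamer's read frequency for one factor over its frequency for the tag-only sample. To obtain reads, GST-fused human transcription factors were expressed in yeast, captured on glutathione beads, barcoded with DNA and pooled with that sample. Pools met 200 nmole of a 16-mer random double-stranded DNA library in Tris/NaCl/DTT/glycerol buffer for 30 min at room temperature before washing, 0.1% formaldehyde crosslinking, proximity ligation (BsaI/T4 ligase, 1 h, 37 °C), PCR and Illumina NextSeq500 sequencing.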

The target in another assay is T2, ETV3L (Homo sapiens, UniProt Q6ZN32 1-361).
T2 sequence: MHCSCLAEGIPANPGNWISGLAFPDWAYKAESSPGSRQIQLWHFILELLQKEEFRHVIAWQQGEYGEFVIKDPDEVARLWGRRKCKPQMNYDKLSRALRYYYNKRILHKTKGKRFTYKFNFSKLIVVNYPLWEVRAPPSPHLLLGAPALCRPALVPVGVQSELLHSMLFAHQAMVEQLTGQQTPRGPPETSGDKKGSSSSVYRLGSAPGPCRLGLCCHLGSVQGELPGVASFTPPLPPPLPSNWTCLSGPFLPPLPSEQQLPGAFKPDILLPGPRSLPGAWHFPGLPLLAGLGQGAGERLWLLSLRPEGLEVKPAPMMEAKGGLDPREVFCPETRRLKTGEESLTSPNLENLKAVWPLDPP
Put shortly: as §1

A further assay has as its target T3, ETS2 (Homo sapiens, UniProt P15036 1-469).
T3 sequence: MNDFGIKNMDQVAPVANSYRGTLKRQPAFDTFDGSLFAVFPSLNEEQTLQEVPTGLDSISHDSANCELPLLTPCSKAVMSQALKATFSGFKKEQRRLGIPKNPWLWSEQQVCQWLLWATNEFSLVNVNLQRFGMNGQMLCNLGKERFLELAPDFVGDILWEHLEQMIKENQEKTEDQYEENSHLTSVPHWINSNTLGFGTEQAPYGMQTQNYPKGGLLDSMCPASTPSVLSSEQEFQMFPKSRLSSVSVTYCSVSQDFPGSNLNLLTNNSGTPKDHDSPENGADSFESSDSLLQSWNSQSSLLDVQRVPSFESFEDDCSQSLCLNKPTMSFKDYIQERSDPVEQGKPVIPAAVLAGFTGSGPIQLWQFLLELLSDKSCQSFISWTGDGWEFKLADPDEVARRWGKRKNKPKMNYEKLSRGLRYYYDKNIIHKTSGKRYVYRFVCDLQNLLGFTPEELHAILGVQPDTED
The method in brief: as §1

A further assay concerns the target T4, SPDEF (Homo sapiens, UniProt O95238 1-335).
T4 sequence: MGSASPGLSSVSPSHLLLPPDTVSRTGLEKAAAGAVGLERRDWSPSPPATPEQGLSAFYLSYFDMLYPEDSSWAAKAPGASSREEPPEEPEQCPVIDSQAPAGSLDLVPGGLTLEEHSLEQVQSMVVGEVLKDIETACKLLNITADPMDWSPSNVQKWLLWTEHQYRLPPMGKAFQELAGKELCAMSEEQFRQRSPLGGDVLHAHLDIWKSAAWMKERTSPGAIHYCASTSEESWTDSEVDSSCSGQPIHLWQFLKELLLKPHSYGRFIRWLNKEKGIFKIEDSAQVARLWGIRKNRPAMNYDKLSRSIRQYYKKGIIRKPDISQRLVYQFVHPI
The method in brief:
as §1

The next assay deals with T5, ETV7 (Homo sapiens, UniProt Q9Y603 1-341).
T5 sequence: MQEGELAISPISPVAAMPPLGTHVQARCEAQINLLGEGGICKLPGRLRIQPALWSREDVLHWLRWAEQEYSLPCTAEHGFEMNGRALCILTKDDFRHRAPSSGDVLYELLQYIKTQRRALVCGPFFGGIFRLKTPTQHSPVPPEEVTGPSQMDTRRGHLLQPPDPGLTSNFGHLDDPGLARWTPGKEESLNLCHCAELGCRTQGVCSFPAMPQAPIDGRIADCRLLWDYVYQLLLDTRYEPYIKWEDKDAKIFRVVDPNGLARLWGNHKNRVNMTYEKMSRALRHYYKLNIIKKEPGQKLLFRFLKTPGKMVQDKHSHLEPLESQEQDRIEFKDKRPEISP
Put shortly:
as §1

For a further assay, the target named is T6, ELF5 (Homo sapiens, UniProt Q9UKW6-2 1-255).
T6 sequence: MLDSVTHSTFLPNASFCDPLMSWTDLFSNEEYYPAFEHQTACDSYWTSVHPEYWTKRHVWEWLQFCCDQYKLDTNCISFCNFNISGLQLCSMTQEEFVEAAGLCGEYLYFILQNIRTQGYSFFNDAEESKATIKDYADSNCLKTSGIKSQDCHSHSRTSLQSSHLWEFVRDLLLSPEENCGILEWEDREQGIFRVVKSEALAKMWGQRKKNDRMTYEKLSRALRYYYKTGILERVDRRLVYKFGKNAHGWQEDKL
Put shortly:
as §1

A further assay deals with T7, ETV3 (Homo sapiens, UniProt P41162-2 1-143).
T7 sequence: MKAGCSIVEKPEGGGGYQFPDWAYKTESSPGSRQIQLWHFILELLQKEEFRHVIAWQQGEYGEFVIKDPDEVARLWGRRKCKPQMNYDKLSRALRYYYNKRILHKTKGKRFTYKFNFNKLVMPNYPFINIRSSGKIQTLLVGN
The method in brief:
as §1

Another assay deals with ETV6 (Homo sapiens, UniProt P41212 1-452). Put shortly: as §1
Sequence of ETV6 (P41212 whole entry): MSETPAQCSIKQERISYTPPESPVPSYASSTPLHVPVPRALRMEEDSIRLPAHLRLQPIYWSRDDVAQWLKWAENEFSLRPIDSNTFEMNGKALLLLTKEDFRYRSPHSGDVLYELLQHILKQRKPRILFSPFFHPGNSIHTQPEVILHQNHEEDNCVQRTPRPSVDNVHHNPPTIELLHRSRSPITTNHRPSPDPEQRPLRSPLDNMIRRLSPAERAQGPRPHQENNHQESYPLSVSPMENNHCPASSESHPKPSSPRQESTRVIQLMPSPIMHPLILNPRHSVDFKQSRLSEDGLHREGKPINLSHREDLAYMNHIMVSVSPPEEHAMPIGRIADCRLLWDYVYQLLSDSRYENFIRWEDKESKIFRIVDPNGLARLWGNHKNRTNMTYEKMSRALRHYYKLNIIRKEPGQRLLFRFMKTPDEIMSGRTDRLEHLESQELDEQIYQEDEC

As for CCTCTT, the binding signal with ERF was 1.59 fold enrichment (6-mer frequency, TF over GST control); with ETV3L it was 1.71 fold enrichment (6-mer frequency, TF over GST control); with ETS2, 1.56 fold enrichment (6-mer frequency, TF over GST control); in the assay with SPDEF it was 1.57 fold enrichment (6-mer frequency, TF over GST control); with ETV7, 1.51 fold enrichment (6-mer frequency, TF over GST control); with ELF5, 1.75 fold enrichment (6-mer frequency, TF over GST control). Moreover, the binding signal was 1.67 fold enrichment (6-mer frequency, TF over GST control) with ETV3 and 1.68 fold enrichment (6-mer frequency, TF over GST control) with ETV6.
On to ACAGGA, for which the binding signal with ERF is 1.03 fold enrichment (6-mer frequency, TF over GST control); with ETV3L, 1.11 fold enrichment (6-mer frequency, TF over GST control); with ETS2, 1.16 fold enrichment (6-mer frequency, TF over GST control); in the assay with SPDEF, 1.37 fold enrichment (6-mer frequency, TF over GST control); with ETV7 it was 1.11 fold enrichment (6-mer frequency, TF over GST control); with ELF5 it was 1.28 fold enrichment (6-mer frequency, TF over GST control). The binding signal was 1.15 fold enrichment (6-mer frequency, TF over GST control) in the assay with ETV3 and 1.19 fold enrichment (6-mer frequency, TF over GST control) in the assay with ETV6.
Regarding GTCTTC, the binding signal in the assay with ERF is 1.29 fold enrichment (6-mer frequency, TF over GST control); in the assay with ETV3L, 1.23 fold enrichment (6-mer frequency, TF over GST control); with ETS2, 1.4 fold enrichment (6-mer frequency, TF over GST control); with SPDEF, 1.27 fold enrichment (6-mer frequency, TF over GST control); with ETV7, 1.14 fold enrichment (6-mer frequency, TF over GST control); in the assay with ELF5, 1.72 fold enrichment (6-mer frequency, TF over GST control). In addition, the binding signal was 1.4 fold enrichment (6-mer frequency, TF over GST control) in the assay with ETV3 and 1.32 fold enrichment (6-mer frequency, TF over GST control) with ETV6.
Take TTTCTT: the binding signal with ERF is 1.22 fold enrichment (6-mer frequency, TF over GST control); in the assay with ETV3L it was 1.34 fold enrichment (6-mer frequency, TF over GST control); with ETS2 it was 1.32 fold enrichment (6-mer frequency, TF over GST control); with SPDEF, 1.19 fold enrichment (6-mer frequency, TF over GST control); with ETV7, 1.37 fold enrichment (6-mer frequency, TF over GST control); with ELF5, 1.31 fold enrichment (6-mer frequency, TF over GST control). The binding signal with ETV3 was 1.34 fold enrichment (6-mer frequency, TF over GST control); with ETV6, 1.23 fold enrichment (6-mer frequency, TF over GST control).
TATTAG: the binding signal with ERF was 1 fold enrichment (6-mer frequency, TF over GST control); in the assay with ETV3L, 1.04 fold enrichment (6-mer frequency, TF over GST control); with ETS2, 1.06 fold enrichment (6-mer frequency, TF over GST control); in the assay with SPDEF, 1.06 fold enrichment (6-mer frequency, TF over GST control); with ETV7, 1.03 fold enrichment (6-mer frequency, TF over GST control); with ELF5, 1.06 fold enrichment (6-mer frequency, TF over GST control). The binding signal with ETV3 is 1.05 fold enrichment (6-mer frequency, TF over GST control); in the assay with ETV6 it was 1.05 fold enrichment (6-mer frequency, TF over GST control).
As to CCCCTT, the binding signal with ERF was 1.53 fold enrichment (6-mer frequency, TF over GST control); with ETV3L it was 1.47 fold enrichment (6-mer frequency, TF over GST control); in the assay with ETS2, 1.51 fold enrichment (6-mer frequency, TF over GST control); with SPDEF, 1.5 fold enrichment (6-mer frequency, TF over GST control); with ETV7 it was 1.56 fold enrichment (6-mer frequency, TF over GST control); with ELF5, 1.64 fold enrichment (6-mer frequency, TF over GST control). Moreover, the binding signal with ETV3 was 1.51 fold enrichment (6-mer frequency, TF over GST control); with ETV6 it was 1.51 fold enrichment (6-mer frequency, TF over GST control).
As to ATCCCG, the binding signal with ERF is 1.4 fold enrichment (6-mer frequency, TF over GST control); with ETV3L, 1.33 fold enrichment (6-mer frequency, TF over GST control); with ETS2, 1.44 fold enrichment (6-mer frequency, TF over GST control); with SPDEF, 1.71 fold enrichment (6-mer frequency, TF over GST control); with ETV7, 1.27 fold enrichment (6-mer frequency, TF over GST control); in the assay with ELF5, 1.7 fold enrichment (6-mer frequency, TF over GST control). Also, the binding signal in the assay with ETV3 was 1.41 fold enrichment (6-mer frequency, TF over GST control); in the assay with ETV6 it was 1.52 fold enrichment (6-mer frequency, TF over GST control).
Consider GCTGAA, for which the binding signal with ERF is 1.16 fold enrichment (6-mer frequency, TF over GST control); in the assay with ETV3L, 1.13 fold enrichment (6-mer frequency, TF over GST control); in the assay with ETS2, 1.16 fold enrichment (6-mer frequency, TF over GST control); with SPDEF, 1.17 fold enrichment (6-mer frequency, TF over GST control); in the assay with ETV7, 1.08 fold enrichment (6-mer frequency, TF over GST control); with ELF5, 1 fold enrichment (6-mer frequency, TF over GST control). The binding signal with ETV3 is 1.1 fold enrichment (6-mer frequency, TF over GST control); with ETV6, 1.09 fold enrichment (6-mer frequency, TF over GST control).

(Values after PMC7862700, “An all-to-all approach to the identification of sequence-specific readers for epigenetic DNA modifications on cytosine”.)
